# Results published in PubChem BioAssay AID2013 (Sanford-Burnham Center for Chemical Genomics, 2009).
# In all, about 290,000 compounds went through this assay and about 370 (0.13%) were called active. The sample holds actives, similar compounds and a random draw of the others, so the mix is not that of the screen. Measured potencies and affinities stand elsewhere. Unmarked numbers belong to inactive results.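 How the source made its calls: active means spots per cell inhibited over 60%, with over 100 cells counted and total cytoplasm intensity under 500,000; inconclusive means wells with under 100 cells, flagged as likely toxic; inactive means the rest.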
# Molecular target: G-protein coupled receptor 55 (Homo sapiens) (UniProt Q9Y2T6)
# Assay: GPR55 antagonists blocking LPI-driven arrestin recruitment, primary screen, imaging, U2OS, beta-arrestin-GFP, LPI agonist (AID 2013);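 further: U2OS cells stably carrying GPR55 and arrestin-GFP stimulated by 5 µM LPI near EC80; imaged beta-arrestin-GFP aggregate spots per cell after agonist stimulation; plate controls were LPI-stimulated DMSO wells for no effect and DMSO wells without LPI for full effect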
# Details: U2OS GPR55 beta-arrestin-GFP translocation imaging, LPI antagonism; at 10 µM; hits give high values
# G-protein coupled receptor 55 (Homo sapiens), sequence (Q9Y2T6 whole entry, looked up): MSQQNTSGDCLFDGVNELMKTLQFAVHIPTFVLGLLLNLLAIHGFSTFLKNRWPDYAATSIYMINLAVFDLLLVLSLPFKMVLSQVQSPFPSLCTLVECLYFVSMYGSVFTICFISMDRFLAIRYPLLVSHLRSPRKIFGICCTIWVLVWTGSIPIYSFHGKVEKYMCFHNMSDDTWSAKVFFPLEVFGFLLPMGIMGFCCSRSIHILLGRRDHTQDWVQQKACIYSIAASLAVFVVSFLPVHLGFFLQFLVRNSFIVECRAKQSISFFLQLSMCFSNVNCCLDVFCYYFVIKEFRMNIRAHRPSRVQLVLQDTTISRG
row,SMILES,inhibition
1,CCCc1nnc2n1N=C(c1ccc(-c3cc(Cl)ccc3Cl)o1)CS2,-0.8%
2,O=[N+]([O-])CC(=Nc1ccc(F)cc1)N/N=C\c1oc(O)c2ccccc12,15.6%
3,C=CCn1c(CCc2ccccc2)nnc1SCC(N)=O,1.8%
4,Cc1ccccc1CC(=O)N1CCN(C(=O)C2CCCO2)CC1 (stereo not given),10.1%
5,COc1ccccc1CN(CC(=O)NCc1ccc(F)cc1)C(=O)c1csnn1,4%
6,Cc1cc(NC(=O)c2ccc([N+](=O)[O-])cc2)n(CCC#N)n1,4.7%
7,Cc1ccccc1-n1cc(CNC(=O)CCc2nnc(CCc3ccccc3)o2)cn1,9.1%
8,COc1ccccc1NC(=O)COc1ccc2c(c1)OCO2,19%
9,COC(=O)C1=C(C)N(Cc2ccccc2)C(=O)N[C@H]1c1ccccc1,58%
10,Cc1cc(C)c2nc(-c3ccccn3)cc(C(=O)Nc3cc(C)on3)c2c1,1.5%
11,COc1ccc(C(=O)NCC(=O)N2CCC3(CC2)NCCc2[nH]cnc23)cc1,-11.2%
12,COc1ccc(-c2cn[nH]c2-c2ccc(OCC(=O)NN)cc2O)cc1,-13.4%
13,Cc1ccc(N/N=C(\C#N)C(=N)N2CCOCC2)cc1,86.4% (active)
14,COc1ccc(OC)c(/C=C/C(=O)Nc2cccc(S(=O)(=O)N3CCCC3)c2)c1,-3.3%
15,C=CC(=O)NCCCc1cc(C(C)(C)C)c(O)c(C(C)(C)C)c1,8.3%
16,Cc1cc(C(=O)CSc2nnnn2-c2ccc(O)cc2)c(C)n1C,3.7%
17,CN1C(=O)/C(=C\c2cc(N=Nc3ccccc3)ccc2O)SC1=S,19.5%
18,O=C1NC(c2ccccc2)=NC1(Nc1ccccn1)C(F)(F)F (stereo not given),13.1%
19,CCc1ccccc1NS(=O)(=O)c1c(C(=O)N2CCCCCC2)c(C)n(C)c1C,3.1%
20,Cc1ccccc1NC(=O)CCS(=O)(=O)c1cccc2nonc12,2.7%
21,Cc1cc(C(=O)NCC23CC4CC(CC(C4)C2)C3)c(C)o1,72.6% (active)
22,O=C(COC(=O)CCC(=O)c1cccs1)NC(=O)c1ccc(OC(F)F)cc1,6.3%
23,Oc1ccc(-c2c(-c3ccsc3)sc3ccccc23)cc1,6.5%
24,Cc1cc(Nc2ccc(Cl)cc2)nc(NCc2ccccc2)n1,13.1%
25,Cc1ccc(OC(=O)c2ccc(N3CCOCC3)c([N+](=O)[O-])c2)cc1,2.8%
